Vc quorum ag = inducers of Vibrio cholerae quorum light production without autoinducers; 350,000 tested, 0.16% active; V. cholerae BH1578 lux reporter, luminescence, 6 h; activation, % at 18.7 µM; in the data active means activation mostly above about 9.7%, no sharp cut-off
Mtb FBA inh = inhibitors of M. tuberculosis fructose-bisphosphate aldolase; P9WQA3; purified M. tuberculosis FBA, fluorescence read-out; inhibition, % at 1 µM; 360,000 tested, 2.3% active; AID 588726; in the data active means inhibition above about 27%;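 further: 0% = vehicle and 100% = reference inhibitor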
Target sequence (P9WQA3 whole entry, looked up): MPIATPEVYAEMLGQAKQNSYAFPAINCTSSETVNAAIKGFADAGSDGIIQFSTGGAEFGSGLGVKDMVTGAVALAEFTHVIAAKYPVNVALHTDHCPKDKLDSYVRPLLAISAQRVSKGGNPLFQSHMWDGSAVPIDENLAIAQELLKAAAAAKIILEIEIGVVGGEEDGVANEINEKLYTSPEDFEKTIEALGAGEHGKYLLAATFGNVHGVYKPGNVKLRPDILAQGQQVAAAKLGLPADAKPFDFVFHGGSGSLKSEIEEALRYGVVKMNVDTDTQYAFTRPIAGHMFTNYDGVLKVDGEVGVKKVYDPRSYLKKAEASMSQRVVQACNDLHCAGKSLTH
CCHF vOTU inh = blocks the CCHF virus ovarian tumor domain protease; CCHFV vOTU protease, Pep-AMC fluorescence; inhibition, % at 11.5 µM; 370,000 tested, 0.55% active; further: 0% = vehicle wells with enzyme and 100% = no enzyme wells
GDH-TPI counter-1 = inhibits GDH-TPI coupling enzymes, artifact for Mtb FBA screen. GDH-TPI coupled enzyme counterscreen, NADH absorbance. inhibition, % at 4.8 µM. 360,000 tested, 1.2% active;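 further: 0% = DMSO wells and 100% = wells lacking the enzyme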
Mtb FBA confirm = confirmation of M. tuberculosis fructose-bisphosphate aldolase inhibitors | shares compounds with Mtb FBA inh | purified M. tuberculosis FBA, fluorescence read-out | inhibition, % at 1 µM | 5,600 tested, 78% active; in the data active means inhibition above about 27%;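 further: 0% = vehicle wells and 100% = reference inhibitor wells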
GDH-TPI counter-2 = inhibits GDH-TPI coupling enzymes, flagging Mtb FBA hits | shares compounds with Mtb FBA inh | GDH-TPI coupled enzyme counterscreen, fluorescence | inhibition, % at 1 µM | 5,600 tested, 81% active | AID 652141; in the data active means inhibition above about 10%
Active calls of the source: *; i = inactive; . = not tested or not shown; + = active, no number. The list is not random: actives were taken first. Their share in the collection is about 3.9%. Unless noted, no stated cut-off is given here; in the data, active means inhibition above about 30%; inactive means the rest.

SMILES | Vc quorum ag | Mtb FBA inh | CCHF vOTU inh | GDH-TPI counter-1 | Mtb FBA confirm | GDH-TPI counter-2
Cc1c(OCC(=O)NC2CC(C)(C)NC(C)(C)C2)ccc2c3c(c(=O)oc12)CCC3 | i | 32* | 9 | 14 | 43* | 35*
COc1ccc(Cl)cc1Nc1cc(C)nc2nc(C)nn12 | 0 | 3 | 0 | 10 | . | .
COc1ccc2nc(C)c3c(c2c1)OC(C)C3 (stereo not drawn) | i | 10 | -4 | 2 | . | .
CCc1ccc(-c2nc(SCC(=O)c3c(N)n(C)c(=O)n(C)c3=O)n[nH]2)cc1 | -1 | 29* | 4 | 3 | 69* | 56*
COc1ccnc(Oc2ccccc2)c1C(=O)N/C=N/OCc1ccc(F)cc1Cl | -11 | 1 | -12 | 2 | . | .
Cc1ccccc1-c1nc(CS(=O)(=O)CC(=O)N2CCOCC2)c(C)o1 | 0 | 2 | 21 | 1 | . | .
CCCN(CC(=O)Nc1ccccc1C)C(=O)COC(=O)c1cnc(C)cn1 | -1 | 0 | -10 | 8 | . | .
Cc1c(OC(C)C(=O)NCc2ccncc2)ccc2c3c(c(=O)oc12)CCCC3 (stereo not drawn) | i | 34* | -10 | 12 | 0 | -3
CCOC(=O)c1c(C)nc2ncccn12 | . | 75* | -15 | 17 | 37* | 38*
NC(=O)/C(N=Nc1ccccc1)=N/Nc1ccccc1 | i | -5 | 20 | 5 | . | .
O=C(O)CNS(=O)(=O)c1ccc2c3c(cccc13)C(=O)N2 | 0 | 37* | -51 | 16 | + | 145*
Cn1c(CO)nc2cc(N)ccc21 | 2 | 3 | -14 | 11 | . | .
CC(C(=O)c1c[nH]c(C(=O)N=CN(C)C)c1)c1ncc(C(F)(F)F)cc1Cl (stereo not drawn) | 1 | 0 | -1 | 0 | . | .
COc1ccc(-c2ccc3c(c2)CN(C(=O)NC2CCCCC2)Cc2cnnn2-3)cc1 | . | 86* | 7 | . | 52* | 41*
COc1ccc(-c2ccc(-c3noc(C(C)C)n3)c(OC)n2)cc1 | i | 108* | -38 | 25 | 135* | 107*
O=[N+]([O-])c1cc(C=NN2CCCCCC2)ccc1Cl | -4 | 1 | 6 | 14 | . | .
CCCCCCOC(=O)c1ccccc1NC(=O)/C=C/C(=O)O | 0 | 6 | 15 | 8 | . | .
C/C(O)=c1/cnc2nc3ccccc3n2c1=O | 0 | 30* | -12 | 24 | 24 | 21*
CCOC(=O)c1cn2nc(Oc3ccc(C(=O)OC)cc3)ccc2n1 | -1 | 100* | -23 | 10 | + | +
C=CCn1c(C)cc(C(=O)Cn2c(C(C)O)nc3ccccc32)c1C (stereo not drawn) | 0 | 74* | -3 | 7 | 156* | 119*
Cc1ccc2nc(-c3ccco3)c(Cc3ccccc3)n2c1 | . | 36* | -14 | . | 181* | 108*
CCCCCn1c(NC(=O)c2ccco2)c(C(=O)OCC)c2nc3ccccc3nc21 | i | 54* | . | 17 | 134* | 100*
Cc1nc(-c2cccc3ccccc23)ccc1C(=O)O | -2 | 41* | -8 | 8 | 75* | 67*
COC(=O)[C@@]1(Cc2ccc(F)cc2)[C@H]2c3cc(C(=O)N(C)C)n(Cc4ccc(OC(F)(F)F)cc4)c3C[C@H]2CN1C(=O)c1ccccc1 | . | . | 24 | . | . | .
CCCCNC(=O)COC(=O)c1cc2c(C)nn(-c3ccccc3)c2s1 | 0 | 29* | -1 | 14 | + | 178*
SMILES | Vc quorum ag | Mtb FBA inh | CCHF vOTU inh | GDH-TPI counter-1 | Mtb FBA confirm | GDH-TPI counter-2
COc1cc(/C=C/C(=O)Nc2ccncc2)cc(OC)c1OC | i | 38* | -17 | 17 | 74* | 66*
O=C(Cn1cccc1C(=O)c1ccccc1)NCc1cccc(Cl)c1 | -1 | 0 | -10 | -2 | . | .
CCOC(=O)Nc1ccc2c(COC(=O)CN(C)S(=O)(=O)c3ccc(C)cc3)cc(=O)oc2c1 | 0 | 79* | -69 | 13 | 41* | 23*
COCC(=O)N1CCC(C(=O)NC2CCCc3ccccc32)CC1 (stereo not drawn) | . | . | 0 | . | . | .
CC(C)Oc1ccc(S(=O)(=O)N2CCOCC2)cc1NC(=O)CSC(=S)N1CCCC1 | i | 1 | -4 | -12 | . | .
COc1ccc(-c2cc(-c3nc4ccccn4c3NCc3ccccc3)ccc2OC)cc1 | i | 36* | -3 | -3 | 167* | 136*
COC(=O)C1=CN(Cc2cccs2)C=C(C(=O)OC)C1c1ccc(OC)cc1OC | i | 85* | -99 | -4 | 89* | 93*
CC1=CC(c2ccccc2)n2nc(NC(=O)CCC(=O)O)nc2N1 (stereo not drawn) | 0 | 81* | -117 | 28 | -4 | -5
CCCC(=O)Nc1ccc2c(c1)C(=O)N(CCC(=O)O)C2=O | -2 | 41* | -62 | 14 | 116* | 89*
Cc1cccc(S(=O)(=O)N(C)C[C@@H]2OCc3cn(nn3)CCCC(=O)N([C@@H](C)CO)C[C@H]2C)c1 | 0 | -4 | -3 | 1 | . | .
CCC(CO)Nc1ccn2nc(-c3cccs3)cc2n1 (stereo not drawn) | -1 | 39* | -26 | 8 | + | +
O=c1cc(-c2ccccc2)oc2ccc(Br)cc12 | 9 | 4 | -11 | 10 | . | .
CCc1nc(-c2ccc(OC)c(OC)c2)cc2cc(OC)c(OC)cc12 | 0 | 2 | 2 | -1 | . | .
O=S1(=O)C=C(SCCN2CCCCC2)c2ccccc21 | -3 | 5 | 8 | -6 | . | .
CC(=O)Nc1nc(CC(C)C)cc(-c2ccccc2)c1C#N | i | 3 | 3 | 2 | . | .
CN1CCN(C(=S)c2ccc(-c3cccc([N+](=O)[O-])c3)o2)CC1 | 0 | -3 | 13 | 14 | . | .
COc1cc(C(=O)Nc2cc(S(=O)(=O)N3CCOCC3)ccc2N2CCOCC2)cc(OC)c1C | 1 | -1 | 8 | -3 | . | .
COc1ccc(CCNC(=O)c2ccc3c(c2)N(Cc2ccc(C)cc2)CCS3)cc1OC | -1 | 54* | . | 9 | 64* | 51*
Cc1cccc(-n2nc(C)c3c(C(=O)O)cc(-c4cccs4)nc32)c1 | 0 | 62* | 20 | 18 | 149* | 135*
CCOC(=O)c1c(N)c2cc([N+](=O)[O-])ccc2n1C | 2 | 2 | 7 | 5 | . | .
COCCCNC(=O)C[C@H]1C[C@H](C(=O)N2CCOCC2)[C@@]2(C)c3[nH]c4cc(-c5ccco5)ccc4c3CCN2C1=O | 0 | 33* | -37 | 0 | 15 | 11*
CCN1C(=O)[C@H]2[C@@H](c3ccc(-c4cc(C(C)=O)cs4)cc3)N3CCCC[C@@]3(C(=O)OC)[C@H]2C1=O | -1 | 4 | 12 | 10 | . | .
CC(C)(C)C(=O)N1Cc2cc(-c3ccccc3)ccc2-n2nncc2C1 | . | 1 | 12 | . | . | .
CNC(=O)Oc1cccc(-c2cn3cc(Cl)ccc3n2)c1 | 0 | 6 | -1 | 11 | . | .
CCc1ccc2c(CN3CCN(Cc4ccccc4)CC3)cc(=O)oc2c1 | -1 | 2 | 3 | 5 | . | .
CC(C)C(NS(=O)(=O)c1ccc2c3c(cccc13)C(=O)N2)C(=O)O (stereo not drawn) | 0 | 15 | -29 | 15 | . | .
O=C(O)c1ccc(-c2nc3ccccc3s2)o1 | -1 | 44* | -13 | 42* | 35* | 29*
Cc1cccc(-c2nnc(SCC(=O)Nc3cc(C)on3)n2C)c1 | 0 | 3 | 2 | 2 | . | .
CC(NC(=S)NCCc1ccccc1)C(c1cccs1)N1CCN(C)CC1 (stereo not drawn) | 0 | -2 | -1 | 4 | . | .

Screens deposited in PubChem by several laboratories.
